MCF10A rerep: DNA re-replication induction in MCF 10a cells | actives 2.9% (n = 350,000) | MCF 10A DNA re-replication, Hoechst nuclear intensity, 48 h | AID 624296 | Potency, µM (highest dose often 46.1 µM), without a hit: at the top dose activity, positive = re-replication, actives largely listed as activators; also: % of control where 0% means no effect; nearly all actives have a fitted effect of over 50% in size
KB-V1 MDR tox: KB-V1 MDR subline cytotoxicity | Potency, µM (top dose mostly 46.1 µM), hits mostly cytotoxic | actives 3.4% (n = 400,000) | KB-V1 MDR cells viability, CellTiter-Glo, 72 h | AID 1347076; also: % is scaled to controls: 0 for no effect and ±100 for the full control effect; nearly all actives have a fitted effect of over 60% in size
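KB-V1, DMEM (no phenol red) + 10% FBS; cpd pin-transferred, titration series; 72 h, 37 degrees C; CellTiter-Glo, luminescence. Data normalized, curve-fit.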
KB-3-1 cytotox: kills parental KB-3-1 adenocarcinoma cells. Potency, µM (doses to about 46.1 µM), usual class: cytotoxic. actives 1.4% (n = 400,000). KB-3-1 viability, CellTiter-Glo ATP luminescence, 72 h; also: % is scaled to controls: 0 for no effect and ±100 for the full control effect; nearly all actives have a fitted effect of over 60% in size
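Cytotoxicity in the drug-sensitive parental line KB-3-1 was scored as loss of CellTiter-Glo luminescence following 72 h incubation with compound. Values come from curve fitting of normalized concentration-response data.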
RGS4 inh: human RGS4 inhibition | P49798 | Transcreener GDP fluorescence polarization, RGS4-accelerated GTP hydrolysis | actives 0.039% (n = 390,000) | AID 504845 | Potency, µM (doses to about 114 µM), for the others: top-dose activity change, negative = inhibition, most hits filed as inhibitors; also: % is scaled to controls: 0 for no effect and ±100 for the full control effect; nearly all actives have a fitted effect of over 75% in size
Target sequence (P49798 whole entry, looked up): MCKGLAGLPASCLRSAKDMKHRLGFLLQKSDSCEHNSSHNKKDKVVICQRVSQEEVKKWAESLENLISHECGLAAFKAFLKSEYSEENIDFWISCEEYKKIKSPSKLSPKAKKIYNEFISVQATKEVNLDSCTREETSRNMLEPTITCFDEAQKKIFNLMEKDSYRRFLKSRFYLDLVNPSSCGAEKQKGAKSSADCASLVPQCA
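MLSMR compounds (23 nl, pin-transferred) preincubated 10 min at room temperature with a 500nM (2x) first reagent, then RGS4 at 900nM (2x) plus Transcreener GDP mix added; fluorescence polarization (620/688 nm) read before and after 90 min at 30 °C.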
PTAP TSG101 blk: blocks PTAP/TSG101 interaction to inhibit HIV-1 budding. Fluorescence polarization, FITC-PTAP peptide / Tsg101 binding. Potency, µM (top dose mostly 115 µM), inactives show at the highest dose activity change, negative = inhibition, most hits filed as inhibitors. 340,000 tested, under 10 active. AID 493005; active = well fitted inhibition curve with a large enough effect in the main read-out, with a control signal flat, not every such curve was filed as active; inconclusive = small, poorly fitted or top-dose-only effect, or effect the other way, or a change in a side signal; inactive = no such curve, though single readings can be large or run the other way; also: % of control where 0% means no effect
Target sequence (Q99816 whole entry, looked up): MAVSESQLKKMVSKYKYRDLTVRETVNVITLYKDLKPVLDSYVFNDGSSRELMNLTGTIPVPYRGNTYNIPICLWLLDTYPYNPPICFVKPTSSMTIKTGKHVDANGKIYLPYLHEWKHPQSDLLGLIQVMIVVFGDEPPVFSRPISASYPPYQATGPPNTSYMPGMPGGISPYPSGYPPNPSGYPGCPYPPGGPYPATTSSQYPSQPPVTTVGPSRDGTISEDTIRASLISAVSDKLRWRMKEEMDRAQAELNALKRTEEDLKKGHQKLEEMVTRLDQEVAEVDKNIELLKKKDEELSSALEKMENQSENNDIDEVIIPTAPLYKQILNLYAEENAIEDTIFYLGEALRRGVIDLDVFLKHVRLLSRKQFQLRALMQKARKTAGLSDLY
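FP read-out: FITC-PTAP peptide, 50 nM final, binding Tsg101 binding domain, 10 uM final; 20 min, r.t.; 10 mM HEPES pH 7.5, 0.15 M NaCl, 0.01% Tween 20, 3 mM EDTA, 0.1 mM TCEP.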
SW480 rerep: inducers of DNA re-replication in SW480 colon cancer cells. AID 624297. Potency, µM (titrated, usually from 46.1 µM), for the others: at the top dose re-replication activation, hits mostly activators. SW480 DNA re-replication, Hoechst DNA content imaging, 48 h. actives 1.8% (n = 340,000); also: % of control where 0% means no effect; nearly all actives have a fitted effect of over 55% in size
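Readout is total intensity of Hoechst-stained nuclei, excited at 405 nm and collected at 500-530 nm. Compound treatment lasted 48 hr at 37 C in 5% CO2 before staining.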
* = called active by the depositor; i = inactive; ? = inconclusive; · = no result shown; [ ] = another dose, or the depositor's remark. Shown are actives, neighbours in structure and some others; about 6.6% of the full set was active somewhere. Unless noted, calls follow the shape of the dose curve; as a rule, active = well fitted curve in the direction sought with a large enough effect; inconclusive = small, poorly fitted or top-dose-only effect, or another doubt; inactive = no such curve, though single readings can be large; an effect the other way counts as inactive or inconclusive. Potency is read from the fitted curve at half-maximal effect.

SMILES | MCF10A rerep | KB-V1 MDR tox | KB-3-1 cytotox | RGS4 inh | PTAP TSG101 blk | SW480 rerep
CN(C)S(=O)(=O)Oc1cccc(C(=O)Nc2ccc(Cl)cc2)c1 | ? | i | 9.2µM* | -26% | 1% | -5%
CCCCCCC(O)(c1ccccc1)C(CN1CCOCC1)c1ccccc1 (stereo unspecified) | ? | ? | ? | 4% | -4% | 3%
O=C(N/N=C/c1cccs1)c1n[nH]c2c1CCC2 | 8.2µM* | ? | 5.8µM* | -25% | -1% | 12µM*
COc1ccc(S(=O)(=O)NC(C)C(=O)Nc2ccccc2C(F)(F)F)cc1 (stereo unspecified) | 1% | 16µM* | i | -2% | -6% | -1%
CC(=O)c1c(C)[nH]c(C(=O)COc2ccc3ccc(=O)oc3c2)c1C | 19% | ? | i | ? | -1% | -2%
COc1ccc(C2=NN(C(=O)/C=C/c3ccccc3)C(c3ccccc3)C2)c(OC(C)=O)c1 (stereo unspecified) | ? | 2.9µM* | ? | -21% | 0% | 3%
CC(=O)OC1COC(n2c(O)c(N=NC(N)=S)c3ccccc32)C(OC(C)=O)C1OC(C)=O (stereo unspecified) | 0.65µM* | ? | i | -22% | -1% | ?
CCN(CC)c1ccc(/C=N/NC(=O)c2c(Cl)cnn2C)c(O)c1 | 12µM* | ? | i | -15% | -3% | ?
CCN(CC)S(=O)(=O)c1ccc(NC(=O)c2ccc(CN3CCOCC3)cc2)cc1 | 0% | ? | 3.3µM* | 5% | -1% | 1%
CSc1nc2ccccc2cc1/C=C(\C#N)c1ccccc1 | 13µM* | ? | ? | -38% | -1% | ?
O=[n+]1ccn([O-])c2ccccc21 | -1% | · | · | · | · | -4%
CCOC(=O)C1=C(C)N(c2ccccc2)C(=O)NC1c1cccc([N+](=O)[O-])c1 (stereo unspecified) | ? | 21µM* | i | -31% | 2% | -7%
COc1ccc(/C=C/C(=O)C(C(N)=O)=C2SCCS2)cc1 | 15% | ? | ? | 8% | -1% | 9%
CCOc1ccc(CCNc2ncnc3onc(C)c23)cc1OCC | · | i | 2.6µM* | -10% | · | ·
COc1ccc(NC(=O)CC2C(=O)N(c3ccc(C)cc3)C(=O)N2Cc2ccc3c(c2)OCO3)cc1 (stereo unspecified) | · | i | i | 9% | · | ·
COc1ccc2nc(NC(=O)c3ccc(NC(=O)C4CCCO4)cc3)sc2c1 (stereo unspecified) | 21µM* | i | 7.3µM* | -3% | 1% | ?
CCN(CC)C(=O)c1cccc(-c2csc(C(O)c3ccc(F)c(OC)c3)n2)c1 (stereo unspecified) | · | ? | i | · | · | ·
Cc1ccc(NC(=O)C2CCC(CNS(=O)(=O)c3ccc4c(c3)CCCC(=O)N4)CC2)c(C)c1 (stereo unspecified) | · | i | i | -6% | · | ·
COc1ccc(C(=O)Nc2sc(C)c(-c3ccccc3)c2C#N)cc1OC | ? | ? | i | -22% | -4% | -10%
Cc1cccc(Nc2nc(-c3ccccc3)c(C(=O)Nc3cccnc3)s2)c1 | 23µM* | ? | ? | -30% | 2% | 16µM*
CNc1nc(-c2cccs2)cc(C(F)(F)F)c1C#N | 18µM* | i | i | 33% | 0% | 5.8µM*
Cc1ccc(OCC(O)Cn2c(=N)n(Cc3ccccc3)c3ccccc32)cc1 (stereo unspecified) | ? | 16µM* | i | 3% | 0% | ?
O=C(Nc1cc(C(F)(F)F)ccc1-n1cncn1)c1ccc(Br)cc1 | 1% | ? | i | -26% | -4% | -2%
O=C(N/N=C/c1ccc2c(c1)OCO2)C1COc2ccccc2O1 (stereo unspecified) | 9% | 10µM* | i | 6% | -2% | 0%
O=C(CS(=O)(=O)c1cn(Cc2cccc(F)c2)c2ccccc12)N1CCOCC1 | 0% | 23µM* | i | -8% | -6% | -8%
SMILES | MCF10A rerep | KB-V1 MDR tox | KB-3-1 cytotox | RGS4 inh | PTAP TSG101 blk | SW480 rerep
COc1ccc(Br)cc1CN(C)CC(=O)Nc1cc(Cl)ccc1Cl | ? | 7.3µM* | i | 14% | -1% | 4%
Nc1nc(NCc2ccc(F)cc2)c2[nH]cnc2n1 | · | i | i | -2% | · | ·
CC(=O)N1N=C(c2ccc(C)cc2)CC1c1cn(-c2ccccc2)nc1-c1cccs1 (stereo unspecified) | · | i | i | 15% | · | ·
Cc1c(C(=O)N(C)C)sc(NC(=O)c2cccc([N+](=O)[O-])c2)c1C#N | ? | i | i | 1% | -7% | 1%
OC[C@H](S)CS | 9.4µM* | i | ? | · | · | 17%
O=C(CNc1ccc2c(c1)OCO2)N/N=C\c1cn(Cc2ccc(F)cc2)c2ccccc12 | 21µM* | · | · | · | · | -2%
CCOc1ccc(/C=N/Nc2ccc(Cl)nn2)c(O)c1 | ? | ? | ? | 6% | -5% | 0.18µM*
Cc1cc(/C=N/NC(=O)c2cccs2)c(C)n1-c1ccccc1 | ? | ? | 16µM* | -15% | -2% | -2%
CCOc1ccccc1CNC(=O)C1CCN(C(=O)N2CC(CC)Oc3ccc(C)cc32)CC1 (stereo unspecified) | · | · | · | -2% | · | ·
Cc1cc(C(=O)OCC(=O)NC2CCCC2)c2ccccc2n1 | 4% | i | i | -14% | -1% | -16%
CCOC(=O)c1sc(NC(=O)c2cc3nc(-c4ccccc4)cc(C(F)(F)F)n3n2)c(C(=O)OCC)c1C | · | i | i | -16% | · | ·
COc1cccc(NC(=O)CSc2nc(O)c(C/C=C/c3ccccc3)c(=O)[nH]2)c1 | · | i | i | -12% | · | ·
COc1ccc(NC(=O)CSc2c3c(nc4ccccc24)CCCC3)c(OC)c1 | 21µM* | i | i | -20% | -1% | ?
COCc1cc(/C=N\NC(=O)Cc2ccc(OC)cc2)ccc1OC | -3% | 23µM* | i | -33% | -6% | 3%
CCOc1ccc(N(CC)C(=O)CCNC(=O)Cn2ccc3ccccc3c2=O)cc1 | 0% | 23µM* | i | 7% | -1% | -1%
CN1CCN(S(=O)(=O)c2ccc(N(C)Cc3ccc(C(F)(F)F)cc3)c([N+](=O)[O-])c2)CC1 | ? | i | i | -18% | -1% | ?
